Source: PubChem BioAssay (NCATS)
Inconclusive results are not listed. Active and inactive are the calls of the source. Calls come from the whole dose curve; as a rule, active = well fitted inhibition curve with a large enough effect; inconclusive = small, poorly fitted or top-dose-only effect; inactive = no such curve, though single readings can be large or run the other way.

biological target: Cytochrome P450 2C19 (Homo sapiens) (UniProt P33261); test: qHTS Assay for Inhibitors and Substrates of Cytochrome P450 2C19 (AID 899); details: recombinant CYP2C19, luciferin-H EGE luminescence; series mostly up to 11.4 µM; note: nearly all actives have a fitted effect of over 60% in size
Procedure, shortened: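 Human CYP2C19 (5nM) with Luciferin-H EGE at 10uM (its KM) in 50mM KPO4 was preincubated with compound for 10 min at 37C. NADPH regeneration started a 60 min 37C reaction. Luciferin was read by luminescence, normalized to 57uM ketoconazole.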
Potency is the fitted concentration of half-maximal effect.

Sequence of Cytochrome P450 2C19 (Homo sapiens) (P33261 whole entry, looked up): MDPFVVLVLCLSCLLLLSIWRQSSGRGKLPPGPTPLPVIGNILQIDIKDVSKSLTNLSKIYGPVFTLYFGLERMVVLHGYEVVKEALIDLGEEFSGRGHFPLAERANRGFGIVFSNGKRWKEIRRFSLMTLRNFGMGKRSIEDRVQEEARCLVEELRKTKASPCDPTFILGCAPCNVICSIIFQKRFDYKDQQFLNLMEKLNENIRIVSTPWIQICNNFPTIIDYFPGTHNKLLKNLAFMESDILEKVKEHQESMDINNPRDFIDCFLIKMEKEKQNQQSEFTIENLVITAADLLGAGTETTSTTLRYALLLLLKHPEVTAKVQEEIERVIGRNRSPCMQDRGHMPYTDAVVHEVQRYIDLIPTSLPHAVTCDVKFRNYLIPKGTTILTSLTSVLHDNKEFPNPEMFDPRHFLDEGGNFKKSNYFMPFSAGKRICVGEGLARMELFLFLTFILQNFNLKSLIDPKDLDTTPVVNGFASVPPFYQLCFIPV

Potency, active:
COC(=O)[C@@]1(Cc2ccc(F)cc2)[C@H]2c3cc(C(=O)N4CCCC4)n(CCc4c[nH]c5ccc(OC)cc45)c3C[C@H]2CN1C(=O)c1ccccc1 7.94 µM, CCC/C=C(\CCC)C(NS(C)(=O)=O)c1ccccc1 (centres undefined) 7.94 µM, COCCNC(=O)[C@H](C)[C@@H]1C[C@@]1(C)[C@@H](NC(=O)OCc1ccccc1)c1ccccc1 3.16 µM, C[C@H](CO)NC(=O)[C@H](C)[C@H]1C[C@]1(C)[C@H](NC(=O)OCc1ccccc1)c1ccccc1 0.631 µM
